Rows were chosen to be rich in hits. Some 4.1% of all compounds tested hit in one or more screens of this group.
PolyA inh: polyadenylation inhibitors in yeast reporter cells, primary screen, luminescence, S. cerevisiae. AID 1875, 2009. S. cerevisiae SKY197-pL101 polyadenylation reporter, beta-gal luminescence; efflux-impaired pdr1/pdr3 knockout yeast; score 100 = 6 SD above DMSO. 300,000 compounds, 0.02% hits. activity score, % at 12 µM;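 active = lowest replicate activity score at least 50, where 100 means six control SD above control mean; inconclusive = lowest score under 50 but half or more replicates reach 50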;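 also: yeast exposed to compound for 9 h at 30 °C; higher score means more reporter readthrough which indicates perturbed polyadenylation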
ALR H2O2 inh: inhibitors of human ALR sulfhydryl oxidase, primary screen, biochemical, H2O2 detection, HRP-luminol luminescence, single point; purified ALR, DTT oxidation; 290,000 compounds, 3.8% hits; FAD-linked sulfhydryl oxidase ALR (Homo sapiens), P55789; inhibition, % (test concentration not listed);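 active = mean replicate inhibition above about 79%, with every replicate also reaching it, limit read from the data; inconclusive = only one of the two criteria met; inactive = mean below limit and not every replicate reaching it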
Target sequence (P55789 whole entry, looked up): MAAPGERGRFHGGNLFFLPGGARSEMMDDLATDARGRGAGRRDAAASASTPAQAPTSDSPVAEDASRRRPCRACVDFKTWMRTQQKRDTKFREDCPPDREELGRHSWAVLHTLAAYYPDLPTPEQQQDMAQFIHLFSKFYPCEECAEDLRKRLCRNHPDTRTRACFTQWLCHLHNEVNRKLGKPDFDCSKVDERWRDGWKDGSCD
CaV13 ICDI inh: Primary screen for inhibitors of IQ motif and Ca2+-dependent inactivation inhibitor domain binding in CACNA1D, Förster resonance energy transfer in living cells, … | AID 743397 | inhibition, % at 12.3 µM | HEK cells, CFP/YFP FRET ICDI-IQ, plate reader, 10 min; percent FRET-ratio fall versus neutral wells | 340,000 compounds, 0.098% hits;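 active = mean replicate inhibition of at least 30% and at least 1% of replicates passing that level; inconclusive = only one of the two criteria is met; inactive = neither criterion is met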
PfM18AAP inh: PfM18AAP inhibitors, malaria aminopeptidase, primary screen, biochemical, QFRET, recombinant enzyme; M18 aspartyl aminopeptidase (Plasmodium falciparum 3D7); H-Glu-NHMec fluorogenic cleavage; inhibition, % at 7.35 µM; 290,000 compounds, 1.2% hits;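 active = inhibition above the campaign mean inhibition over all tested compounds plus 3 SD, cut at about 28% in these data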
IDE cell inh: human IDE inhibitors in live cells, primary screen, fluorescence polarization, HEK cells, FAbetaB substrate. Insulin-degrading enzyme (Homo sapiens), P14735. inhibition, % at 5.59 µM. 320,000 compounds, 0.41% hits. FAbetaB cleavage;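 active = percent inhibition above the average of all tested compounds plus 3 SD, set per screening campaign, cut at about 16% in these data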;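 also: IDE supplied by intact live HEK cells; FP after avidin binding of uncleaved biotin substrate so inhibition keeps polarization high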
IDE cell activ: human IDE activators in live cells, primary screen, fluorescence polarization, HEK cells, FAbeta-B substrate; FAbeta-B cleavage; 0% vehicle, 100% cell-free pure enzyme wells; AID 493087, 2011; Insulin-degrading enzyme (Homo sapiens), P14735; 340,000 compounds, 0.073% hits; activation, % at 5.96 µM;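 active = activation above the mean of all tested compounds plus 3 SD, set per screening campaign, cut at about 17% in these data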
IDE cell inh cf: human IDE inhibitors in live cells, confirmation, fluorescence polarization, HEK cells, FAbetaB substrate | shares compounds with IDE cell inh | FAbetaB cleavage | inhibition, % at 5.59 µM | 1,200 compounds, 51% hits;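 active = mean inhibition across triplicate wells above the cutoff set by the earlier primary insulin-degrading enzyme screen, cut at about 16% in these data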
HEK cytotox: cytotoxicity in HEK cells, cytotoxicity control for IDE inhibitor project, cell-based, luminescence. shares compounds with IDE cell inh. HEK293 cytotoxicity, ATP luminescence. inhibition, % at 5.59 µM. 1,200 compounds, 28% hits; in the data active = inhibition above about 22%
Numbers stand for hits; i = inactive; ? = inconclusive; nt = not tested or not shown.

SMILES	PolyA inh	ALR H2O2 inh	CaV13 ICDI inh	PfM18AAP inh	IDE cell inh	IDE cell activ	IDE cell inh cf	HEK cytotox
O=C1C=CC(=O)N1CCCCCCN1C(=O)C=CC1=O	nt	i	i	i	18.8	nt	i	123.5
CC(=O)CCSc1nnc(-c2cccc(S(=O)(=O)N3CCOCC3)c2)o1	i	i	i	nt	i	i	nt	nt
N#CC1=C(N)SC(N)=C(C#N)C1c1cccc(O)c1	i	i	i	i	20	i	i	i
Cc1ccc(N2CC(C(=O)Nc3ccccc3N3CCCC3)CC2=O)cc1 (stereo not drawn)	i	i	i	i	i	i	nt	nt
O=C(NNC(=O)c1cccc2ccccc12)c1ccc(-c2ccccc2)cc1	i	i	i	i	18	i	i	47
CN(C)c1ccc(/C=C2\SC(=S)N(Nc3ncc(C(F)(F)F)cc3Cl)C2=O)cc1	i	i	i	i	49	i	130	i
COc1ccc(N2CCN(C(=O)CCc3c[nH]c4ccccc34)CC2)cc1	i	i	i	i	i	i	nt	nt
CCn1c(CSc2nnc(C)n2-c2ccccc2)nc2cc(S(=O)(=O)N(C)C)ccc21	i	nt	i	i	i	i	nt	nt
CCOc1ccc(S(=O)(=O)NC(C)C)cc1C(N)=O	i	i	i	i	i	i	nt	nt
CC(=O)c1cc(NC(=O)c2ccc(Cl)cc2)c(=O)oc1/C=C/N(C)C	i	97	i	i	17	i	54	i
O=C(NNC(=S)Nc1ccccc1Cl)c1ccccc1	i	?	nt	i	i	i	nt	nt
Nc1c(C(=O)c2ccccc2)sc2nsc(SCCN3CCOCC3)c12	i	i	i	i	29	nt	61	58
CCC1CN(C(=O)N2CCC(C(=O)NCc3cccc(OC)c3OC)CC2)c2cc(C)ccc2O1 (stereo not drawn)	i	i	i	i	i	i	nt	nt
CCC(=O)NC(c1cccs1)c1cc(Cl)c2ccccc2c1O (stereo not drawn)	nt	i	i	nt	17	i	i	i
Cc1cc(C)c2c(=O)n(CC(=O)Nc3cccc(F)c3)sc2n1	i	nt	i	65.4	21.4	i	i	113.4
O=[N+]([O-])c1ccc(N=Cc2sc3ccccc3c2O)cc1	i	i	i	i	16.9	i	i	i
Cc1ccc(N2CCN(CCc3nc4cc(NC(=O)c5ccco5)ccc4n3C)CC2)cc1	i	i	i	i	19	i	i	i
Cc1nn(Cc2cccc(F)c2)c(C)c1NC(=O)c1ccc(COc2ccccc2Cl)cc1	i	i	i	i	25	i	i	55
C[C@@H]1CCC[C@]2(O[C@H](CCO)C[C@H](O)[C@H]2O)O1	i	nt	i	nt	i	i	nt	nt
Cc1cc(C(=O)NC2CC(C)(C)Cc3c2cnn3-c2cccc(F)c2)n(C)n1 (stereo not drawn)	i	i	i	i	i	i	nt	nt
COc1ccc(C(=O)C(=NN)c2ccccc2)cc1	nt	nt	i	nt	nt	nt	nt	nt
O=C(c1ccc(F)cc1)N1CCOCC1	i	i	i	i	i	i	nt	nt
COc1ccc(N/C=C/C(=O)c2ccccc2)cc1	i	i	i	i	i	i	nt	nt
Cc1nn(-c2ccccc2)c2[nH]c(=O)c(CNCc3ccc4c(c3)OCO4)cc12	i	i	i	i	i	i	nt	nt
Cc1onc(-c2ccccc2)c1C(=O)NCc1ccccc1F	i	i	i	i	i	i	nt	nt
SMILES	PolyA inh	ALR H2O2 inh	CaV13 ICDI inh	PfM18AAP inh	IDE cell inh	IDE cell activ	IDE cell inh cf	HEK cytotox
CCC(=O)Nc1ccc(Cl)c(NC(=O)c2c(OC)cccc2OC)c1	i	i	i	i	i	i	nt	nt
CCN1C(=S)SC(=O)C1=C1C=C(C)N(Cc2ccco2)C(C)=C1	?	99	i	i	33	i	42	i
COc1cccc2c(=O)c3ccoc3n(C)c12	i	i	nt	i	i	i	nt	nt
C#CCN1C(=O)S/C(=C/C=C/c2ccc(N(C)C)cc2)C1=O	nt	nt	i	i	41	i	57	27
CS(=O)(=O)N1CCN=C1SCc1ccc(Br)cc1	i	i	i	i	i	i	nt	nt
CCOC(=O)[C@]12CCCC=C1N(Cc1ccc3c(c1)OCO3)C(=O)[C@H](CC(=O)NCc1ccc(C)o1)C2	nt	nt	i	nt	nt	nt	nt	nt
Fc1ccc2[nH]c3c(N4CCc5ccccc5C4)ncnc3c2c1	i	i	i	i	29	nt	i	77
N#C/C(=C\c1ccc(Sc2ccccc2)o1)c1nc2ccccc2[nH]1	i	i	i	i	21	i	i	i
N#C/C(=C\c1ccc(-c2ccccc2C(=O)O)o1)c1nc2ccccc2[nH]1	i	i	i	i	31	i	53	i
CCCNS(=O)(=O)c1ccc(CCC(=O)N2CCN(c3ccc(OC)cc3)CC2)cc1	i	i	i	i	i	i	nt	nt
Brc1ccc(CSc2nnc(-c3cnccn3)n2Cc2ccco2)cc1	i	i	i	i	i	i	nt	nt
Cc1cc([N+](=O)[O-])cc(C)c1OCC(=O)N/N=C/c1ccc(OC(=O)c2ccccc2)cc1	i	i	i	i	20	i	i	i
COc1cc(/C=C2\SC(=S)N(Nc3ncc(C(F)(F)F)cc3Cl)C2=O)ccc1O	i	i	i	i	51	i	129	i
CCOc1cc(/C=C2\SC(=S)N(Nc3ccccc3)C2=O)ccc1O	i	80.7	i	i	53.2	i	128.1	i
C=CCC1=C/C(=C\c2c(N)n3nc(CC(=O)N4CCCC4)sc3nc2=O)C=C(OC)C1=O	i	i	i	i	26	i	26	i
Fc1ccccc1NC(=S)NCc1ccccc1	i	nt	i	i	i	i	nt	nt
Cc1ccc2[nH]c3c(NCc4ccccc4)ncnc3c2c1	i	i	i	i	nt	nt	nt	nt
O=C(N/N=C/c1c(O)ccc2ccccc12)c1cccc(C(F)(F)F)c1	i	i	i	i	180.3	i	137.4	114.5
Cc1ccc2c(c1)sc(C)[n+]2CCCS(=O)(=O)[O-]	i	i	i	i	i	i	nt	nt
CN(C)c1cc[n+](CC(=O)c2ccc(-c3ccccc3)cc2)cc1	i	i	i	i	22.3	i	22.6	82.6

Assay outcomes deposited in PubChem BioAssay by several laboratories.
